The campaign covered roughly 1,300 compounds. About 930 (72%) were called active.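 How the source made its calls: active means fitted curve reaches 40% activation signal increase at or below the top valid tested concentration in every replicate test; inconclusive means replicate tests disagree in their calls; inactive means all replicate tests inactive, including effects opposite the expected signal rise.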 So high a share suggests a set chosen from earlier hits. The list is a sample of the results. Potency and affinity values are given separately.
assay: suppression of miR-122 activity, Renilla luciferase sensor – cell-based, Huh7 psiCHECK-miR122, cherry-pick, dose response (AID 652053); details: Huh7 psiCHECK-miR122 Renilla luciferase reporter, 48 h; series mostly up to 35 µM; activation (miR-122 inhibition): at the top concentration

Activation (miR-122 inhibition), inactive:
COc1ccc(NC(=O)N(C)C[C@@H]2Oc3ccc(NC(=O)Nc4ccc(C(F)(F)F)cc4)cc3CC(=O)N([C@H](C)CO)C[C@H]2C)cc1 4.93%, COc1ccc(NC(=O)N(C)C[C@H]2Oc3ccc(NC(=O)Nc4ccc(C(F)(F)F)cc4)cc3CC(=O)N([C@@H](C)CO)C[C@@H]2C)cc1 2.76% [at 30 µM], Cc1ccc(S(=O)(=O)N(C)C[C@@H]2Oc3ccc(NC(=O)Nc4ccc(C(F)(F)F)cc4)cc3CC(=O)N([C@@H](C)CO)C[C@@H]2C)cc1 -7.06%, Cc1ccc(S(=O)(=O)N(C)C[C@@H]2Oc3ccc(NC(=O)Nc4ccc(C(F)(F)F)cc4)cc3CC(=O)N([C@H](C)CO)C[C@@H]2C)cc1 12.7%, CSC(=S)NCc1cccnc1 33.8%, Cc1ccc(NC(=O)N(C2=NCC(C)S2)c2ccccc2)cc1 (stereo not drawn) 7.27%, Cc1ccc(SC(C)C(=O)NCCC2=CCCCC2)cc1 (stereo not drawn) 0.132%, Cn1c(=O)c2cc(S(=O)(=O)NCCC(=O)NCCC3=CCCCC3)ccc2n(C)c1=O -7.18%, Cc1ccc(-c2nnc(SCc3ccc(C#N)cc3)n2Cc2ccco2)cc1 25.7%, COc1ccc(OC)c(-n2cc3c(=O)n(C)c(=O)n(C)c3c2)c1 22.8%, CC(C)c1cc(C(=O)N/N=C/C(Br)=C/c2ccccc2)n[nH]1 38%, O=C(Nc1nc2c(s1)CCc1ccccc1-2)c1ccco1 33%, CCc1nc2ccc(C(=O)N3CCN(C(=O)c4ccco4)CC3)cn2c1N(C)C(=O)COc1ccccc1 -12.7%, Cc1ccc(NC(=O)COc2ccc(Br)cc2CO)cc1 -3.88%, CC(=O)N1[C@H](CNC(=O)CN(C)C)[C@H](c2ccc(C3=CCCCC3)cc2)[C@@H]1CO 0%, CC(=O)N(C)C[C@H]1[C@H](c2ccc(-c3cccnc3)cc2)[C@@H](CO)N1C(=O)C1CC1 4.37%, CC(=O)N(C)C[C@@H]1[C@@H](c2ccc(-c3cccnc3)cc2)[C@H](CO)N1C(=O)C1CC1 -1.89%, CN1[C@H](CO)[C@@H]2c3ccccc3N(C(=O)c3ccc(F)cc3)C[C@@H]21 15.8% [at 30 µM], CC(=O)N1[C@H](CO)[C@@H]2c3ccccc3N(C(=O)c3ccc(F)cc3)C[C@@H]21 16.7%, O=C(Nc1ccccc1F)N1C[C@@H]2[C@H](c3ccccc31)[C@H](CO)N2C(=O)c1ccc(F)cc1 24.2% [at 30 µM], CC(=O)N1C[C@H]2[C@@H](c3ccccc31)[C@@H](CO)N2C(=O)c1ccc(F)cc1 -1.27%, O=C(c1ccc(F)cc1)N1C[C@H]2[C@@H](c3ccccc31)[C@H](CO)N2C(=O)c1ccc(F)cc1 12.4%, O=C(Nc1ccccc1F)N1C[C@@H]2[C@H](c3ccccc31)[C@@H](CO)N2C(=O)c1ccc(F)cc1 17%, O=C(Nc1ccccc1F)N1C[C@H]2[C@@H](c3ccccc31)[C@H](CO)N2C(=O)c1ccc(F)cc1 15.8%, CN1C(=O)c2cc(NC(=O)C3CC3)ccc2OC[C@H]2O[C@H](CC(=O)NCc3cccc(F)c3)CC[C@H]21 -7.82%, CC(C)C(=O)Nc1ccc2c(c1)C(=O)N(C)[C@@H]1CC[C@@H](CC(=O)NCc3cccc(F)c3)O[C@H]1CO2 -10.4%, CC(C)C(=O)Nc1ccc2c(c1)C(=O)N(C)[C@@H]1CC[C@H](CC(=O)NCc3cccc(F)c3)O[C@@H]1CO2 8.41%, Cc1ccc2c(CN3CCCc4ccccc43)cc(=O)oc2c1C -5.95%, C[C@H](CO)N1C[C@H](C)[C@@H](CN(C)Cc2ccncc2)Oc2c(NC(=O)C3CCOCC3)cccc2C1=O 9.97%, CNC[C@H]1Oc2c(NC(=O)C3CCOCC3)cccc2C(=O)N([C@H](C)CO)C[C@@H]1C -3.4%, CCOC(=O)N1CCN(c2ncnc3c2oc2nc(C(C)C)c4c(c23)CCC4)CC1 -9.07%, CC(=O)Nc1ccc2nc(CN3CCC(CO)(CCc4ccccc4)CC3)ccc2c1 -3.36%, COc1ccc(N(Cc2ccccc2)S(=O)(=O)c2cccc(C(=O)NC3=NCCS3)c2)cc1 29.8%, CCOC(=O)c1[nH]c(C)c(C(=O)Nc2ccccc2C)c1C 1.56%, Cc1ccc(N2CC(C(=O)Nc3nccs3)CC2=O)cc1Cl (stereo not drawn) 14.3%, c1csc(CNc2ncnc3ccc(-c4ccc5c(c4)OCO5)cc23)c1 -12.4%, CCC(=O)N(C)C[C@@H]1[C@@H](c2ccc(C3=CCCC3)cc2)[C@H](CO)N1C(=O)CC 6.67%, N#Cc1ccc(CSc2nnc(-c3cccnc3)o2)cc1 6.98%, COCCOC(=O)c1c(C)oc2ccc(NS(=O)(=O)c3ccc(C)cc3)cc12 37.7%, Cc1ccc(S(=O)(=O)NC(C)(C)CSc2nnc(Nc3ccccc3)s2)cc1 10.9%, CCc1noc(C)c1C(=O)OCC(=O)c1ccc(NC(C)=O)cc1F 8.21%, COc1ccccc1N1CCN(C(=O)CSc2nnc(NC(=O)C3CCC3)s2)CC1 -5.81%, CCCNC(=O)N1C[C@H]2[C@@H](c3ccccc31)[C@@H](CO)N2Cc1ccc(F)cc1 16.7%, O=C(c1ccccc1F)N1C[C@H]2[C@@H](c3ccccc31)[C@@H](CO)N2CC1CCCCC1 -11%, COc1cc(OC)cc(C(=O)N[C@H](C(=O)Nc2nc3ccccc3[nH]2)C(C)C)c1 -7.67%, O=C1N=C(N2CCc3ccccc3C2)S/C1=C\c1cccc(O)c1 -8.87%, Cc1ncc([N+](=O)[O-])n1CC(=O)Nc1ccc2c(c1)OCO2 -4.33%, COc1ccc(C(=O)Nc2ccccc2C(=O)N/N=C/c2ccccc2OC)cc1 13.4%, CCc1ccc(-c2cc(C(=O)NCc3ccccn3)c3ccccc3n2)cc1 7.44%, N/C(Cc1cccc2ccccc12)=N\OC(=O)c1ccc2c(c1)OCO2 -1.01%, CCOc1ccc(N2C(=O)c3cccnc3C2Nc2ccc(F)cc2)cc1 (stereo not drawn) -5.12%, O=C(Nc1ccc2c(c1)OCCO2)C1CCN(S(=O)(=O)c2ccccc2)CC1 -3.73%, CCCC(=O)Nc1nc2ccc(NC(=O)c3c(F)c(F)c(OC)c(F)c3F)cc2s1 -14%, O=C(NC(=S)NCc1ccc2c(c1)OCO2)c1ccccc1 -7.87%, Cc1ccc(S(=O)(=O)N(C)C[C@@H]2Oc3ccc(NC(=O)Nc4ccc5c(c4)OCO5)cc3CC(=O)N([C@@H](C)CO)C[C@@H]2C)cc1 15.3%, CC1CCN(S(=O)(=O)N2CCC(C(=O)NCCc3ccccc3)CC2)CC1 3.92%, Cc1cc(C)cc(N(CC(=O)N2CCC(C)CC2)S(=O)(=O)c2ccccc2)c1 29.8%, Fc1ccc(CSc2nnc(-c3cccnc3)o2)cc1 7.27%, CC(C)CC#Cc1ccc2c(c1)O[C@@H](CN(C)C(=O)C1CCC1)[C@@H](C)CN([C@H](C)CO)S2(=O)=O 13.7%, C[C@H](CO)N1C[C@H](C)[C@H](CN(C)C(=O)Nc2cccc3ccccc23)Oc2ccc(N(C)C)cc2CC1=O -14.8%, C[C@H](CO)N1C[C@H](C)[C@@H](CN(C)S(C)(=O)=O)Oc2cc(C#Cc3ccccc3)ccc2S1(=O)=O 40.6%, COC(=O)CCCCCC(CCC(=O)OC)NC(C)=O (stereo not drawn) -13.1%, COC(=O)C[C@H]1CC[C@@H]2[C@@H](COc3ccc(NS(=O)(=O)c4ccc(C)cc4)cc3C(=O)N2C)O1 4.83%, COC(=O)C[C@H]1CC[C@H]2[C@H](COc3ccc(NS(=O)(=O)c4ccc(C)cc4)cc3C(=O)N2C)O1 13.6%, CC(C)NC(=O)COC(=O)c1ccc(NS(=O)(=O)c2ccc3c(c2)OCCO3)cc1 1.64%, COC(=O)C[C@@H]1CC[C@@H]2[C@@H](COc3ccc(NS(=O)(=O)c4ccc(C)cc4)cc3C(=O)N2C)O1 -5.56%, COC(=O)C[C@@H]1CC[C@H]2[C@H](COc3ccc(NS(=O)(=O)c4ccc(C)cc4)cc3C(=O)N2C)O1 -5.27%, O=C(COC(=O)c1cccc(NS(=O)(=O)/C=C/c2ccccc2)c1)Nc1ccccc1OC(F)F 36.2%, CN(C)S(=O)(=O)NC(c1ccccc1)c1ccccc1 -5.77%, Cc1noc(C)c1S(=O)(=O)N(C)C[C@@H]1Oc2c(NC(=O)C3CCCCC3)cccc2C(=O)N([C@H](C)CO)C[C@@H]1C 25.2%, C[C@H](CO)N1C[C@H](C)[C@@H](CN(C)S(=O)(=O)c2cccs2)Oc2c(NC(=O)C3CCOCC3)cccc2C1=O 0.798%, COCC(=O)N1[C@H](CO)[C@H](c2ccccc2)[C@@H]1CNC(=O)c1ccccn1 -10.8%, COCC(=O)NC[C@H]1N[C@H](CO)[C@@H]1c1ccc(C2=CCCCC2)cc1 10.5%, O=C(COC(=O)c1c2c(nc3ccccc13)CCN(Cc1ccccc1)C2)Nc1c(F)cccc1F -4.25%, O=C(O/N=C1\CCS(=O)(=O)c2sccc21)c1ccccc1 -8.12%, CCCCNC(=O)CN1C(=O)NC2(CCOc3ccccc32)C1=O (stereo not drawn) -11.2%, O=C(Nc1ccccc1F)N1C[C@@H]2[C@H](c3ccccc31)[C@@H](CO)N2C(=O)C1CCCC1 0.798%, O=C(NC[C@@H]1[C@H](c2ccccc2)[C@@H](CO)N1C(=O)C1CC1)NC1CCCC1 -5.22%, CCC(=O)N1[C@H](CO)[C@@H]2c3ccccc3N(C(=O)c3ccccc3F)C[C@@H]21 19.3%, O=C(c1ccccc1F)N1C[C@H]2[C@@H](c3ccccc31)[C@@H](CO)N2C(=O)C1CCCC1 9.89%, O=C1CCCS(=O)(=O)c2ccccc21 -3.21%, Cc1ccc2nc(C)c(C)nc2c1N -8.43%, CNC(=O)[C@@]1(C)C=C[C@@H](Cc2ccccc2)N1C(=O)OC -0.509%, O=C(Cc1cccs1)Nc1ccc(S(=O)(=O)N2CCCCC2)cc1 24.5%, Cc1ccc(S(=O)(=O)Nc2ccc3c(c2)CC(=O)N([C@@H](C)CO)C[C@@H](C)[C@@H](CN(C)Cc2ccc(C(=O)Nc4ccccc4N)cc2)O3)cc1 -11% [at 26 µM], Cc1ccc(S(=O)(=O)Nc2ccc3c(c2)CC(=O)N([C@H](C)CO)C[C@@H](C)[C@@H](CN(C)Cc2ccc(C(=O)Nc4ccccc4N)cc2)O3)cc1 0.058%, Cc1ccc(S(=O)(=O)Nc2ccc3c(c2)CC(=O)N([C@@H](C)CO)C[C@H](C)[C@@H](CN(C)Cc2ccc(C(=O)Nc4ccccc4N)cc2)O3)cc1 -2.8% [at 28.5 µM], Cc1ccc(S(=O)(=O)Nc2ccc3c(c2)CC(=O)N([C@H](C)CO)C[C@H](C)[C@@H](CN(C)Cc2ccc(C(=O)Nc4ccccc4N)cc2)O3)cc1 19.4%
